# Experimental data: paper PMC7862700, “An all-to-all approach to the identification of sequence-specific readers for epigenetic DNA modifications on cytosine”
# How the values were obtained:
# Experiment in all cases: DAPPL (digital affinity profiling via proximity ligation, sequencing); 10 mM Tris-HCl pH 7.5, 50 mM NaCl, 1 mM DTT, 4% glycerol, room temperature, 30 min; GST-TFs on glutathione beads, 16-mer random dsDNA library, 0.1% formaldehyde crosslink after washing; high values mean tight binding
# [1] = molecular target: T1, FLI1 (Homo sapiens, UniProt Q01543 1-452); details: protein: recombinant; tags: N-terminal GST; dsDNA, one strand shown
# T1 sequence: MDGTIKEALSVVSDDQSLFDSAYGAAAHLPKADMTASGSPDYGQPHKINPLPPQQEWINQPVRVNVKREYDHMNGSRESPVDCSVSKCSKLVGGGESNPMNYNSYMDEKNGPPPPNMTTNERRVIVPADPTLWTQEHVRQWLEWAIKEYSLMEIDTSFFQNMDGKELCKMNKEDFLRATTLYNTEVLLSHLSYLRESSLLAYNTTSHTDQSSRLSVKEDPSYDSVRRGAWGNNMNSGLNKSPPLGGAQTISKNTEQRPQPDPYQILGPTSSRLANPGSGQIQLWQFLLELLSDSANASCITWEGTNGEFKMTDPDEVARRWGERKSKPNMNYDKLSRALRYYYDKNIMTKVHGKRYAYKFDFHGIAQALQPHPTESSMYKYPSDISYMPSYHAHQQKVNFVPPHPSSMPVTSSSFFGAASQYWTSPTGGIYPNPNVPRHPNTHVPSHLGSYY
# Outline: (§1)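 After expression in yeast as GST fusions, human transcription factors were bound to glutathione beads, DNA-barcoded and mixed with a tag-only sample. The pools were incubated with 200 nmole of a 16-mer random double-stranded DNA library in Tris/NaCl/DTT/glycerol buffer (30 min, room temperature), washed and crosslinked with 0.1% formaldehyde. Proximity ligation with BsaI/T4 ligase ran for 1 h at 37 °C, before PCR amplification and sequencing on an Illumina NextSeq500. Binding signal is a hexamer's read frequency for a factor divided by its frequency for the tag-only sample.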
# [2] = molecular target: T2, ELK1 (Homo sapiens, UniProt P19419 1-428); details: protein: recombinant; tags: N-terminal GST; dsDNA, one strand shown
# T2 sequence: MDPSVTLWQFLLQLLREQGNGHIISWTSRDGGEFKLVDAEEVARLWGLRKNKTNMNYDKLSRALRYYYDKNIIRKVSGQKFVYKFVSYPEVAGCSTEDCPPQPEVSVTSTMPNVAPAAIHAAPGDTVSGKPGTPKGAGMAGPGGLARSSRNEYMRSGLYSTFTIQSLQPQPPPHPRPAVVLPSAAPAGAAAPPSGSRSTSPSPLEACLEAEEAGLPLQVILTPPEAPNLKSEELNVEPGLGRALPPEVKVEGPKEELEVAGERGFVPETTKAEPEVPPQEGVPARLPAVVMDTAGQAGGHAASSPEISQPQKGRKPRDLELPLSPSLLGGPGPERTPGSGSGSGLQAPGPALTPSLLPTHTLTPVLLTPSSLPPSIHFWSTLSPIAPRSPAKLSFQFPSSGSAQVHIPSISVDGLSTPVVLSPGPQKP
# Outline: as §1
# [3] = molecular target: T3, GABPA (Homo sapiens, UniProt Q06546 1-454); details: protein: recombinant; tags: N-terminal GST; dsDNA, one strand shown
# T3 sequence: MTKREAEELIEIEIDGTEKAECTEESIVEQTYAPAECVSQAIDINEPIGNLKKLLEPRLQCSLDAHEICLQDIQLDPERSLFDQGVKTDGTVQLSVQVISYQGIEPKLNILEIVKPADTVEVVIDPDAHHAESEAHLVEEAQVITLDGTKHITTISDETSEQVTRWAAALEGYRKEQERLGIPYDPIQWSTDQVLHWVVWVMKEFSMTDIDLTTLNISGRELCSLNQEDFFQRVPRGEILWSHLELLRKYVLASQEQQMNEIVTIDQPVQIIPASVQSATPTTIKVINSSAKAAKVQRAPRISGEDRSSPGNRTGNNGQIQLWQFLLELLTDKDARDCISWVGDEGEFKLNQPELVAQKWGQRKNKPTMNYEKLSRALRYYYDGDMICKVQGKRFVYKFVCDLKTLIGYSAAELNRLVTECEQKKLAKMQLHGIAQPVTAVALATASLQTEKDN
# Outline: as §1
# [4] = molecular target: T4, ERG (Homo sapiens, UniProt P11308 1-479); details: protein: recombinant; tags: N-terminal GST; dsDNA, one strand shown
# T4 sequence: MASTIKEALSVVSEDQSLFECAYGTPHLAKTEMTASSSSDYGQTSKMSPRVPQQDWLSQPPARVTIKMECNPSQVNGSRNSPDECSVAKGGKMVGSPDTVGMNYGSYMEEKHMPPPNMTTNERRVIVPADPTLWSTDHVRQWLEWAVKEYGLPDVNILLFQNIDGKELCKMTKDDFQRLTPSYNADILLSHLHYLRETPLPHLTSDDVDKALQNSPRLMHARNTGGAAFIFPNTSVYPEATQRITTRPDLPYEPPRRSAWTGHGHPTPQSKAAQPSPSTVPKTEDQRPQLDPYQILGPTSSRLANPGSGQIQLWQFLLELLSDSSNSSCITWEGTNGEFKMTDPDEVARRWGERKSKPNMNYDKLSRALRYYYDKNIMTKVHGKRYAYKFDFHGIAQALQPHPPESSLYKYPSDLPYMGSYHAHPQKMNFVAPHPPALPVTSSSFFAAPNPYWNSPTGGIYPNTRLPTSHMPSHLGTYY
# Outline: as §1
# [5] = molecular target: ELF1 (Homo sapiens, UniProt P32519 1-619); details: protein: recombinant; tags: N-terminal GST; dsDNA, one strand shown
# Outline: as §1
# [6] = molecular target: T5, EHF (Homo sapiens, UniProt Q9NZC4 1-300); details: protein: recombinant; tags: N-terminal GST; dsDNA, one strand shown
# T5 sequence: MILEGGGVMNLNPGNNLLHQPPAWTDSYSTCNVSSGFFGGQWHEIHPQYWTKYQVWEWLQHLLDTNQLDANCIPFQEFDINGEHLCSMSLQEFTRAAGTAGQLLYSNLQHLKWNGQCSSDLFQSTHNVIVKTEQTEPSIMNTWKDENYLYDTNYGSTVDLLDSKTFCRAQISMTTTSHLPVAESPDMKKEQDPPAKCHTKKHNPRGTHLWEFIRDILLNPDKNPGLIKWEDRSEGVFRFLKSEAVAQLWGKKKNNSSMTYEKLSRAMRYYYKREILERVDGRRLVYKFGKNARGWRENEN
# Outline: as §1
# [7] = molecular target: SPI1 (Homo sapiens, UniProt P17947 1-270); details: protein: recombinant; tags: N-terminal GST; dsDNA, one strand shown
# Outline: as §1
# [8] = molecular target: SPIB (Homo sapiens, UniProt Q01892 1-262); details: protein: recombinant; tags: N-terminal GST; dsDNA, one strand shown
# Outline: as §1
# [9] = molecular target: T6, ELK3 (Homo sapiens, UniProt P41970 1-407); details: protein: recombinant; tags: N-terminal GST; dsDNA, one strand shown
# T6 sequence: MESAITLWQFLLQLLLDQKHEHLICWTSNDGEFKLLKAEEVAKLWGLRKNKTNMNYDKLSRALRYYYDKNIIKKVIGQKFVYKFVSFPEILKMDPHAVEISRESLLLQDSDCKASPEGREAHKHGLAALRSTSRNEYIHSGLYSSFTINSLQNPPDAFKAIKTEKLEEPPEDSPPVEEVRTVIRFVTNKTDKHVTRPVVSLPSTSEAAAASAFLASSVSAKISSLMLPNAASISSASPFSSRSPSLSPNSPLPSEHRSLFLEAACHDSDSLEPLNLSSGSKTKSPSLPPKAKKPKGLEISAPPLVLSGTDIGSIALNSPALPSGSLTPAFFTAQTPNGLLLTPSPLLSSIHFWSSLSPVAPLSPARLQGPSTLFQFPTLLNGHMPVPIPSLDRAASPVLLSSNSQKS
# Outline: as §1
# [10] = molecular target: T7, FEV (Homo sapiens, UniProt Q99581 1-238); details: protein: recombinant; tags: N-terminal GST; dsDNA, one strand shown
# T7 sequence: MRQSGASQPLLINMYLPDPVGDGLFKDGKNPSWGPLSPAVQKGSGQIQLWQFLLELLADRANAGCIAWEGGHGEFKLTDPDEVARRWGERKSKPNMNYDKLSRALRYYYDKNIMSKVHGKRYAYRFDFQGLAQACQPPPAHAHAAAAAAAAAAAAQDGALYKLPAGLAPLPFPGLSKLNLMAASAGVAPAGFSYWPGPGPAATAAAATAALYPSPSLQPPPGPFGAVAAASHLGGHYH
# Outline: as §1
# [11] = molecular target: ETV5 (Homo sapiens, UniProt P41161 1-510); details: protein: recombinant; tags: N-terminal GST; dsDNA, one strand shown
# Outline: as §1
# [12] = molecular target: HSF1 (Homo sapiens, UniProt Q00613 1-529); details: protein: recombinant; tags: N-terminal GST; chain copies: 3; dsDNA, one strand shown
# Outline: as §1
# [13] = molecular target: T8, SPIC (Homo sapiens, UniProt Q8N5J4 1-248); details: protein: recombinant; tags: N-terminal GST; dsDNA, one strand shown
# T8 sequence: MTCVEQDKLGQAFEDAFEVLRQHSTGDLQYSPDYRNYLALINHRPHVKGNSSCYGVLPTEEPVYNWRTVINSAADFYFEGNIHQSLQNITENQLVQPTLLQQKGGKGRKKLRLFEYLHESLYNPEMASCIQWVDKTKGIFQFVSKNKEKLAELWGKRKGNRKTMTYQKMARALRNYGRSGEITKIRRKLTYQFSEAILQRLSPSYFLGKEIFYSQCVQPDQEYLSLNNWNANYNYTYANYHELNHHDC
# Outline: as §1
# [14] = molecular target: ELF4 (Homo sapiens, UniProt Q99607 1-663); details: protein: recombinant; tags: N-terminal GST; dsDNA, one strand shown
# Outline: as §1
# [15] = molecular target: T9, ELK4 (Homo sapiens, UniProt P28324-2 1-405); details: protein: recombinant; tags: N-terminal GST; dsDNA, one strand shown
# T9 sequence: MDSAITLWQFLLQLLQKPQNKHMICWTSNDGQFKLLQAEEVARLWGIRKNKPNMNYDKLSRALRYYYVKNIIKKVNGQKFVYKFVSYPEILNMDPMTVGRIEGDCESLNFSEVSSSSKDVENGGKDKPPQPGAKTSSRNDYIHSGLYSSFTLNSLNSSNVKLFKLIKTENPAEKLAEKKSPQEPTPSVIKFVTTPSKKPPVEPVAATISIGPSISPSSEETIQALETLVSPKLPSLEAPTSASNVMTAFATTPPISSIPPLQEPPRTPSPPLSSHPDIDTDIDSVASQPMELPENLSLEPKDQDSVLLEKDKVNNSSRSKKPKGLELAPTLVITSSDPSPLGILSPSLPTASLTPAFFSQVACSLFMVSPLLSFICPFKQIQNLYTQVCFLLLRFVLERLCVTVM
# Outline: as §1
# [16] = molecular target: T10, ETV2 (Homo sapiens, UniProt O00321 1-342); details: protein: recombinant; tags: N-terminal GST; dsDNA, one strand shown
# T10 sequence: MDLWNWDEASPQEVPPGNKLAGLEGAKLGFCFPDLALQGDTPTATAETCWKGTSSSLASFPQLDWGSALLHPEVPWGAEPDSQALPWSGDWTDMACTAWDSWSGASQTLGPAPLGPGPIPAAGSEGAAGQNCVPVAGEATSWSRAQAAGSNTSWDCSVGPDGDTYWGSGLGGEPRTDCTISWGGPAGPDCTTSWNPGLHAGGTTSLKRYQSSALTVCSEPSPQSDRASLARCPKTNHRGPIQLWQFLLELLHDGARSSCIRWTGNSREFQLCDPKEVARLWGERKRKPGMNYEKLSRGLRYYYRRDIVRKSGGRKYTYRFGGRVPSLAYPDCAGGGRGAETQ
# Outline: as §1
# [17] = molecular target: T11, ELF3 (Homo sapiens, UniProt P78545 1-371); details: protein: recombinant; tags: N-terminal GST; dsDNA, one strand shown
# T11 sequence: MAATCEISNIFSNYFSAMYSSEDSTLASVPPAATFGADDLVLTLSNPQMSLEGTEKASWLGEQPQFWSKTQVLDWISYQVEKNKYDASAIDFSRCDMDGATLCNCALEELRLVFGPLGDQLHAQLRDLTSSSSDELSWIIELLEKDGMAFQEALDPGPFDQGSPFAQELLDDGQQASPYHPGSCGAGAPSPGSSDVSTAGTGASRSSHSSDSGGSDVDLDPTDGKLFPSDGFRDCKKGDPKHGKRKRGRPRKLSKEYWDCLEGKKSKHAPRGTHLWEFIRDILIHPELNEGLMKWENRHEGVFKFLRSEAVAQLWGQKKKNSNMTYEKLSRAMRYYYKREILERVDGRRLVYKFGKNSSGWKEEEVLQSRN
# Outline: as §1
# [18] = molecular target: CRX (Homo sapiens, UniProt O43186 1-299); details: protein: recombinant; tags: N-terminal GST; dsDNA, one strand shown
# Outline: as §1
# [19] = molecular target: ETV1 (Homo sapiens, UniProt P50549 1-477); details: protein: recombinant; tags: N-terminal GST; dsDNA, one strand shown
# Outline: as §1
# CRX, sequence (O43186 whole entry): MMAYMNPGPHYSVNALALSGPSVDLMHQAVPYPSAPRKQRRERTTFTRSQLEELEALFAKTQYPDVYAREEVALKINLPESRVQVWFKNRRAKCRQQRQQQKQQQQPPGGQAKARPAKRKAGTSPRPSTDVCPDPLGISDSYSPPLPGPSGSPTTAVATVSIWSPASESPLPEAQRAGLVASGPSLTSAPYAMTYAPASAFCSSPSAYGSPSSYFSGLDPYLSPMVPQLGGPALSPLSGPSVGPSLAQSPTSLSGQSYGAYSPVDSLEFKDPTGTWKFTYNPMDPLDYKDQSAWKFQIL
# ETV1, sequence (P50549 whole entry): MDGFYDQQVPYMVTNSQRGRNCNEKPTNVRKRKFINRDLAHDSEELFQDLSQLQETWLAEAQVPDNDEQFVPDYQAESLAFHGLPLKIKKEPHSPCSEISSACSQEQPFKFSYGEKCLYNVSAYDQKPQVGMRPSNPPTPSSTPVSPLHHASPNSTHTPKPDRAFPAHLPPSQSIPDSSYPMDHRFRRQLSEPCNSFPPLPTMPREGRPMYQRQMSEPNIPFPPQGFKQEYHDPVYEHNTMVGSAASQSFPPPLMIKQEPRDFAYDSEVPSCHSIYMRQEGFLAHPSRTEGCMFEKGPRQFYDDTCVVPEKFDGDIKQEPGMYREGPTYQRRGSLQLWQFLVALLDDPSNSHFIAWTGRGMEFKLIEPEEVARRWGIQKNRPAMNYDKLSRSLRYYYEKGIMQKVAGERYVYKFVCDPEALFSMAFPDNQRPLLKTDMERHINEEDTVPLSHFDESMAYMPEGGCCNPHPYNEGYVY
# ETV5, sequence (P41161 whole entry): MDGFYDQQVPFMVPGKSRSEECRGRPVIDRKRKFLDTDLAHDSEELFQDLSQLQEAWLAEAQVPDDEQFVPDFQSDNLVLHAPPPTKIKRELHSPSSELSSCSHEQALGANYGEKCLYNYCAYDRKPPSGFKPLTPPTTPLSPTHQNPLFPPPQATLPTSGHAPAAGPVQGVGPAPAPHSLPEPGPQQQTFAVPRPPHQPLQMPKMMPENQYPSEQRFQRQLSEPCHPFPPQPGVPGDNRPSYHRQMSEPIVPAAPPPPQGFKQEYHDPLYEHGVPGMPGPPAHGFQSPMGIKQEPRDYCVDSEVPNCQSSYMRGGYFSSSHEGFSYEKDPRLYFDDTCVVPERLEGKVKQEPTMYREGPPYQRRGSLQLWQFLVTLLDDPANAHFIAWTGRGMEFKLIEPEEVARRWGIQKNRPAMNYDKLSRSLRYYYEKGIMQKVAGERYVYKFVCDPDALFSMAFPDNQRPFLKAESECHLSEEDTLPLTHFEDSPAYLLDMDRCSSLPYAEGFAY
# SPIB, sequence (Q01892 whole entry): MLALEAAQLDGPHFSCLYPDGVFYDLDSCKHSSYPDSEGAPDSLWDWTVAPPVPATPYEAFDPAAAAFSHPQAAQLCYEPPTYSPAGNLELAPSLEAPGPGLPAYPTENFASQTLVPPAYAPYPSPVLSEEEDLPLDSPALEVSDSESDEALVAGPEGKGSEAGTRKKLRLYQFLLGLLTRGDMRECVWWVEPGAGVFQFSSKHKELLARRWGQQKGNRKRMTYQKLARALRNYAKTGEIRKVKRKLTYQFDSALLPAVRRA
# ELF1, sequence (P32519 whole entry): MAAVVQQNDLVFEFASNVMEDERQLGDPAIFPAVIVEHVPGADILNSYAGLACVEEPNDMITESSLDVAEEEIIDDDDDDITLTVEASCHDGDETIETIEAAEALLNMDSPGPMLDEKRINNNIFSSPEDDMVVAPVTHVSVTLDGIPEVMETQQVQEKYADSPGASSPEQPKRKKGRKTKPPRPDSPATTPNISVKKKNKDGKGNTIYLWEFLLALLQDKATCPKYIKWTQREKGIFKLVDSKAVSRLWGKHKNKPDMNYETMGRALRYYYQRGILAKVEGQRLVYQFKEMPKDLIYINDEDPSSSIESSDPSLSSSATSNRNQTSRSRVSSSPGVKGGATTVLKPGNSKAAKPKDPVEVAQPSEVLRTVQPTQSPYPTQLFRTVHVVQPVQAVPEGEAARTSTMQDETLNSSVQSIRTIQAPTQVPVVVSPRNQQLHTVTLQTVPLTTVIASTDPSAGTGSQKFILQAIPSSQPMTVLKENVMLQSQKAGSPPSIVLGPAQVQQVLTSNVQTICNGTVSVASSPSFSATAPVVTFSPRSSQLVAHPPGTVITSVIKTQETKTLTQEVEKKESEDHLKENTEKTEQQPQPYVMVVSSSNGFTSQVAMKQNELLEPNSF
# HSF1, sequence (Q00613 whole entry): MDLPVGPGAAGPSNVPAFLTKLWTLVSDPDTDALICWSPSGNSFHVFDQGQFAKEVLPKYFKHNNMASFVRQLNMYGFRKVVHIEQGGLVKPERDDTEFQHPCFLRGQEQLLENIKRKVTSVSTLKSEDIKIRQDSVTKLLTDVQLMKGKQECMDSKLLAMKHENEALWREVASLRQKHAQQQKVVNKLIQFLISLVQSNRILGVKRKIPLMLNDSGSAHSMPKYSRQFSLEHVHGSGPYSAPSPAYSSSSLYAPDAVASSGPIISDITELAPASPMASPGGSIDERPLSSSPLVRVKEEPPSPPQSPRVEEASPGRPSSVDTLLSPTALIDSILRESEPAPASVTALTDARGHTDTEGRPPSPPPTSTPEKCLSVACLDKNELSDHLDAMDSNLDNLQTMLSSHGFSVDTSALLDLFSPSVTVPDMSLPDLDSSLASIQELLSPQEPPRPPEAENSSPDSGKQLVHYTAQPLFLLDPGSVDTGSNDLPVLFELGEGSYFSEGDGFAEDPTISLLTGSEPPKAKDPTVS
# ELF4, sequence (Q99607 whole entry): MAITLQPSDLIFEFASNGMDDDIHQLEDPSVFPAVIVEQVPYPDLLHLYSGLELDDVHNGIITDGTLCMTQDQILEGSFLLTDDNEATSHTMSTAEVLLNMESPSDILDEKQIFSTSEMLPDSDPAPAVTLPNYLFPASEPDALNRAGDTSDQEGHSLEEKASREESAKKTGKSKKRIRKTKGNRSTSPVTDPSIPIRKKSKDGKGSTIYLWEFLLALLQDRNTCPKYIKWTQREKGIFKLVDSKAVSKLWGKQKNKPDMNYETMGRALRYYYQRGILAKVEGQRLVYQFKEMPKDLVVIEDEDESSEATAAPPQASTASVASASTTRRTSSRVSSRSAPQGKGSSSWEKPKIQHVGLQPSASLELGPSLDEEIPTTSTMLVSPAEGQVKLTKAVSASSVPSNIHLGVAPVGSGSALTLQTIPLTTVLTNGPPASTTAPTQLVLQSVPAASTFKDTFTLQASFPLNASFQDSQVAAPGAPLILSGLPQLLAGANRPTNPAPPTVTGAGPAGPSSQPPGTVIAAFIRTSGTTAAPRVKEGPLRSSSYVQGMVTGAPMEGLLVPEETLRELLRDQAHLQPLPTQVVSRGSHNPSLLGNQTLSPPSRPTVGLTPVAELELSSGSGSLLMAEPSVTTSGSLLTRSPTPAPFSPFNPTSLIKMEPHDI
sequence,measurement,setting,value
CTAAGT,binding signal,[1],"1.21 fold enrichment (6-mer frequency, TF over GST control)"
same,binding signal,[2],"1.17 fold enrichment (6-mer frequency, TF over GST control)"
same,binding signal,[3],"1.26 fold enrichment (6-mer frequency, TF over GST control)"
same,binding signal,[4],"1.18 fold enrichment (6-mer frequency, TF over GST control)"
same,binding signal,[5],"1.2 fold enrichment (6-mer frequency, TF over GST control)"
same,binding signal,[6],"1.26 fold enrichment (6-mer frequency, TF over GST control)"
same,binding signal,[7],"1.19 fold enrichment (6-mer frequency, TF over GST control)"
same,binding signal,[8],"1.24 fold enrichment (6-mer frequency, TF over GST control)"
same,binding signal,[9],"1.16 fold enrichment (6-mer frequency, TF over GST control)"
same,binding signal,[10],"1.13 fold enrichment (6-mer frequency, TF over GST control)"
same,binding signal,[11],"1.18 fold enrichment (6-mer frequency, TF over GST control)"
same,binding signal,[12],"1.3 fold enrichment (6-mer frequency, TF over GST control)"
same,binding signal,[13],"1.24 fold enrichment (6-mer frequency, TF over GST control)"
same,binding signal,[14],"1.24 fold enrichment (6-mer frequency, TF over GST control)"
same,binding signal,[15],"1.13 fold enrichment (6-mer frequency, TF over GST control)"
same,binding signal,[16],"1.24 fold enrichment (6-mer frequency, TF over GST control)"
same,binding signal,[17],"1.02 fold enrichment (6-mer frequency, TF over GST control)"
same,binding signal,[18],"1.8 fold enrichment (6-mer frequency, TF over GST control)"
same,binding signal,[19],"1.18 fold enrichment (6-mer frequency, TF over GST control)"
